The target of assay [1] is Phospholipid hydroperoxide glutathione peroxidase GPX4 (Homo sapiens) (UniProt P36969). Description: Primary qHTS Assay for Inhibitors of Recombinant Selenoprotein Glutathione Peroxidase 4 (GPX4) (AID 1845192). Further: nearly all actives have a fitted effect of over 65% in size. Further: potency means the concentration at half of the fitted maximal effect. Put shortly: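 Steps: GPX4 plus compound, 30 min RT; add GR/GSH/NADPH master mix; start with cumene hydroperoxide; read 340/450 nm fluorescence at 0 and 15 min. Finals were 200 nM GPX4, 1 mM GSH, 0.5 mM CHP, 0.5 mM NADPH, 100 nM GR.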
Phospholipid hydroperoxide glutathione peroxidase GPX4 (Homo sapiens), sequence (P36969 whole entry, looked up): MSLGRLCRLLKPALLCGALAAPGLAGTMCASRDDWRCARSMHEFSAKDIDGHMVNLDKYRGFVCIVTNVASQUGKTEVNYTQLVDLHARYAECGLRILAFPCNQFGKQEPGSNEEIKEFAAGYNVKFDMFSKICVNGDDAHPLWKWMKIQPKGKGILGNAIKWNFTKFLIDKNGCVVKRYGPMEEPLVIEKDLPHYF

The target of assay [2] is Luciferin 4-monooxygenase (Photinus pyralis) (UniProt P08659). Description: Primary firefly luciferase (FLuc) qHTS assay for identification of artifact compounds. (AID 1845220). Further: nearly all actives have a fitted effect of over 60% in size. Further: potency means the concentration at half of the fitted maximal effect. The method, boiled down: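 D-luciferin and ATP (10 uM each, final) in Tris acetate buffer pH 7.6 were incubated with compounds for 15 min at room temperature. The reaction was started with 10 nM Photinus pyralis luciferase and luminescence read after 5 min. Percent inhibition was fitted to a 4-parameter Hill equation.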

Assay [3] in a line: Primary fluorescence-based thiol-reactive (MSTI) qHTS assay for identification of artifact compounds. (AID 1845221).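 Further: series mostly up to about 54 µM; thiol-reactive compounds lower the probe fluorescence signal; nearly all actives have a fitted effect of over 65% in size.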 The method, boiled down:
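MSTI probe at 4 uM final in 2% DMSO/PBS pH 7.4; compounds, 1 h at room temperature in dark. Fluorescence Ex/Em 525/598 nm, normalised to Acetyl-MSTI and MSTI, fitted to 4-parameter Hill.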
In general terms: Quantitative high-throughput screening tests each substance at several concentrations.

Assay [4] has as its system Nanoluciferase (engineered Oplophorus gracilirostris luciferase). As to the kind of experiment: Primary Nanoluciferase (NLuc) qHTS assay for identification of artifact compounds. (AID 1845222). Further: series mostly up to about 54 µM. The method, boiled down: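 Diluted conditioned medium from NLuc-expressing S16 cells treated with compounds for 15 min at room temperature, then Nano-Glo substrate added; luminescence read after 5 min. Percent inhibition versus no-enzyme and DMSO controls fitted to 4-parameter Hill equation.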

A short description of assay [5]: Primary redox qHTS assay for identification of artifact compounds. (AID 1845223). The method, boiled down: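 Redox-cycling detection via DTT (250 uM final) oxidation coupled to Amplex Red (25 uM)/HRP (250 mU/mL) in HBSS. 15 min preincubation plus 30 min after DTT, room temperature. Ex/Em 525/598 nm; 4-parameter Hill fit against DMSO and 10 uM DA3003.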
In assay [6] the target is Glutathione peroxidase 1 (Homo sapiens) (UniProt P07203). Description: Primary qHTS Assay for Inhibitors of Recombinant Selenoprotein Glutathione Peroxidase 1 (GPX1) (AID 1845191). Further: nearly all actives have a fitted effect of over 65% in size. The method, boiled down: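 GR-coupled readout: NADPH consumption tracked by fluorescence, ex 340/em 450 nm, at t=0 and after 15 min at RT. Final mix 10 nM GPX1, 1 mM GSH, 0.5 mM CHP, 0.5 mM NADPH, 100 nM GR, 0.01% BSA, following 30 min enzyme–compound preincubation.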
Glutathione peroxidase 1 (Homo sapiens), sequence (P07203 whole entry, looked up): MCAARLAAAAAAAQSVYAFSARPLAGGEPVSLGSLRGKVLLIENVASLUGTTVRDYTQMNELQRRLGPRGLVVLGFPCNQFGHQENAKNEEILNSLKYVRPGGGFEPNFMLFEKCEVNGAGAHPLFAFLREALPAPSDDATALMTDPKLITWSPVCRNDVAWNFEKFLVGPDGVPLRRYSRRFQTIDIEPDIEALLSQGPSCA

The results in this text go back to PubChem BioAssay (NCATS).

Molecules are shown by their SMILES. Results filed as inconclusive are left out. Active and inactive are the calls of the source. The call rests on the fitted dose curve; in most records, active means well fitted curve in the direction sought with a large enough effect; inconclusive means small, poorly fitted or top-dose-only effect, or another doubt; inactive means no such curve, though single readings can be large; an effect the other way counts as inactive or inconclusive.

On to `CC1CN(c2cc3c(cc2F)c(=O)c(C(=O)O)cn3-c2ccc(F)cc2F)CCN1` (centres undefined), for which the Potency entry in assay [1], in assay [2], in assay [3] and in assay [4] was “inactive” in each case. In addition, in assay [5], the outcome was inactive.

Regarding `C=CCOc1cc(Cl)ccc1C(=O)NCCN(CC)CC`, the Potency entry in assay [6], in assay [2], in assay [3] and in assay [4] was “inactive” throughout. Further, the compound was classed as inactive in assay [5].

Take `CC(=O)Nc1ccn(C2COC(COC(=O)c3ccccc3)O2)c(=O)n1` (centres undefined): the Potency result in assay [6], in assay [1], in assay [2], in assay [3] and in assay [4] was “inactive” throughout. The compound was classed as inactive in assay [5].

Consider `C[C@H](CN1CCCC1)C(=O)c1ccc(C(F)(F)F)cc1`, for which the Potency entry in assay [6], in assay [1], in assay [2], in assay [3] and in assay [4] was “inactive” each time. Also, in assay [5], the compound was classed as inactive.

Regarding `Nc1c(NC/C=C\COc2cc(CN3CCCCC3)ccn2)c(=O)c1=O`, the Potency result in assay [6], in assay [2], in assay [3] and in assay [4] was “inactive” in each case. Moreover, the call in assay [5] was inactive.

For `Cn1cc(S(C)=O)c(=O)c2ccc(F)cc21` (centres undefined), the Potency result in assay [6], in assay [1], in assay [2], in assay [3] and in assay [4] was “inactive” throughout. Also, in assay [5], the compound was called inactive.

As to `CC1c2ccccc2CN1NC(=O)c1ccc(Cl)c(S(N)(=O)=O)c1` (centres undefined), the Potency result in assay [6], in assay [1], in assay [2] and in assay [3] was “inactive” in each case. Also, the call in assay [5] was inactive.

Consider `CN(C)C(=O)CNC(=O)Cc1ccccc1`, for which the Potency result in assay [6], in assay [1], in assay [2], in assay [3] and in assay [4] was “inactive” throughout. Further, the compound was classed as inactive in assay [5].

Consider `CO[C@]1(NC(=O)CSC(F)F)C(=O)N2C(C(=O)O)=C(CSc3nnnn3CCO)CO[C@H]21`, for which the Potency entry in assay [6], in assay [1], in assay [2], in assay [3] and in assay [4] was “inactive” each time. The result in assay [5] was inactive.

Consider `O=C(CCC1CCN(Cc2ccccc2)CC1)c1ccc2c(c1)NCCCC2`, for which the Potency entry in assay [6], in assay [1], in assay [2], in assay [3] and in assay [4] was “inactive” throughout. Besides, in assay [5], the result was inactive.

Regarding `CC(C(=O)O)c1ccc(/C=C2\CCCCC2=O)cc1` (centres undefined), the Potency result in assay [6], in assay [1], in assay [3] and in assay [4] was “inactive” each time. Moreover, the Potency in assay [2] is 23.9 µM (active). The compound was classed as inactive in assay [5].

With `CC[C@@]1(O)C(=O)OCc2c1cc1n(c2=O)Cc2c-1nc1ccccc1c2/C=N/OC(C)(C)C`, the Potency in assay [1] is 12.6 µM (active).

On to `COc1cc(C(=O)OC(COCCC(C)C)CN2CCOCC2)cc(OC)c1OC` (centres undefined), for which the Potency entry in assay [6], in assay [1], in assay [2], in assay [3] and in assay [4] was “inactive” in each case. In assay [5], the call was inactive.

For the compound `CCOC(=O)Cn1cccc1-c1nc(-c2ccc(OC)cc2)c(-c2ccc(OC)cc2)s1`, the Potency result in assay [6], in assay [2], in assay [3] and in assay [4] was “inactive” each time. The outcome in assay [5] was inactive.
